The list is not random: actives were taken first. Their share in the collection is about 21%.
Cycloheximide cs – counter-screen hit for Shiga toxin inhibitors, cycloheximide; cell reporter, cycloheximide protein synthesis inhibition counterscreen; max response, %; hit rate 12% among 300,000; in the data active = max response mostly above about 13%, no sharp cut-off; inactive = mostly below about 14%; note: read at 38.3 µM for the half of the compounds with a filed dose; 0% is about no effect
NS1 function inh – blocks influenza NS1 protein function. hit rate 0.4% among 270,000. Potency, µM (highest dose often 46.1 µM), without a hit: at the top dose activity, positive = more growth. AID 2326; calls by dose curve; note: potency is the fitted concentration of half-maximal effect; actives are rising curves; nearly all actives have a fitted effect of over 50% in size
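Recovery from NS1-induced slow growth read by OD600 in budding yeast switched to galactose assay medium (pH 6.0, -URA) at 1:100 dilution. Compound 23 nl per well; the matching strain lacking NS1 serves as control.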
Pf growth 48h – inhibits P. falciparum growth in the first generation, 48 h; P. falciparum luciferase growth in erythrocytes, 48 h; Potency, µM (top dose mostly 28.7 µM), without a hit: at the top dose activity change, negative = inhibition, actives largely listed as inhibitors; hit rate 5.9% among 310,000; AID 504832; note: potency is the fitted concentration of half-maximal effect; % is set by controls: 0 for no effect and ±100 for the full control effect
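Luminescence readout; reporter = integrated firefly luciferase in P. falciparum. RBC culture at 2% hematocrit, 0.1% parasitemia final, 37 C/5% CO2; decreased signal taken as growth inhibition.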
Shiga inhibitor – inhibitors of Shiga toxin in Vero cells; Vero cells, Shiga toxin protein synthesis inhibition reporter; hit rate 9.2% among 290,000; inhibition, % at 38.7 µM; AID 2315; in the data active = inhibition mostly above about 28%, no sharp cut-off; inactive = mostly below about 43%; note: 0% is about no effect
Pf growth 96h – inhibits malaria parasite growth, 96 h; P. falciparum luciferase reporter growth, 96 h; Potency, µM (series often up to 28.7 µM), for inactives: top-dose activity change, negative = inhibition, hits mostly inhibitors; hit rate 6.9% among 320,000; AID 504834; note: potency is the fitted concentration of half-maximal effect; % is set by controls: 0 for no effect and ±100 for the full control effect
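Readout is luminescence from an integrated firefly luciferase in P. falciparum. Red cells, 2% hematocrit and 0.05% parasitemia final, were cultured with compound through two parasite generations (96 hours) at 37 C, 5% CO2.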
FBPA Giardia inh – Giardia lamblia aldolase inhibition; A8B2U2; purified Giardia FBPA; Potency, µM (series often up to 59.6 µM), for inactives: at the highest dose activity, negative = inhibition, hits mostly inhibitors; hit rate 0.71% among 290,000; AID 2451; note: potency is the fitted concentration of half-maximal effect; % is set by controls: 0 for no effect and ±100 for the full control effect; nearly all actives have a fitted effect of over 55% in size
Target sequence (A8B2U2 whole entry, looked up): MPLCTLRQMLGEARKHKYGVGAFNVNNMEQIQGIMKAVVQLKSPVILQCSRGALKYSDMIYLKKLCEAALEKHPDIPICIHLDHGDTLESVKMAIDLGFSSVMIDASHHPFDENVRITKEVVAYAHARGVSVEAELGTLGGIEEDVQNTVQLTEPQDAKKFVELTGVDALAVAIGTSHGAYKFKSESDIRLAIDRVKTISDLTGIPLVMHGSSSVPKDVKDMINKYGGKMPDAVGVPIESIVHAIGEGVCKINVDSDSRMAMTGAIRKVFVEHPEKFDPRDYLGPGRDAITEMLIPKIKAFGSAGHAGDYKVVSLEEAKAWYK
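40 nM FBPA preincubated 10 min at RT with compound (up to 57.5 uM final), then substrate plus GAPDH/TPI/NAD/arsenate coupling and diaphorase/resazurin added. Fluorescence read after 20 min at RT, 525/598 nm.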
* hit, by the source's call; i = inactive; ? = inconclusive; nt = no result given; [ ] = remark or other dose. Unless noted, calls come from the whole dose curve; as a rule, active = well fitted curve in the direction sought with a large enough effect; inconclusive = small, poorly fitted or top-dose-only effect, or another doubt; inactive = no such curve, though single readings can be large; an effect the other way counts as inactive or inconclusive.

SMILES	Cycloheximide cs	NS1 function inh	Pf growth 48h	Shiga inhibitor	Pf growth 96h	FBPA Giardia inh
Oc1ccc(-c2csc(-c3ccccc3)n2)cc1O	32.7*	-198.9%	104.8%	71.3*	-27.6%	?
CN1/C(=C/c2cccc[n+]2C)Sc2ccccc21	7.0	-6.0%	1.17µM*	22.7	2.5%	8.2%
O=C(NCc1cccs1)c1cc(-c2ccc(O)cc2)on1	42.6*	0.2%	101.4%	85.6*	-7.0%	1.8%
CCOc1ccccc1NC(=O)CNC(=O)CNC(=O)Cc1ccccc1	1.3	1.6%	3.8%	-24.9	?	nt
CN1CCc2nc(SCC(=O)Nc3ccc(OC(F)(F)F)cc3)c(C#N)c(-c3cccs3)c2C1	5.1	?	0.0%	0.8	0.0%	?
CCCCN(C)C(=O)Cn1cnc2sc(C)c(S(=O)(=O)N3CCN(c4ccccc4OC)CC3)c2c1=O	-6.3	-1.8%	11.7µM*	-2.6	3.0%	19.6%
CCOC(=O)c1c(C)[nH]c(C(=O)NCCc2ccc(OC)c(OC)c2)c1C	2.4	5.6%	?	2.7	?	-2.6%
CN1CCN(CCCN)CC1	nt	0.0%	nt	nt	nt	nt
O=C(CSc1nc2c(cnn2-c2ccc(F)cc2)c(=O)[nH]1)N1N=C(c2cccs2)CC1c1ccc(F)cc1 (stereo not drawn)	-3.2	4.6%	?	-17.6	9.28µM*	?
COc1ccc(O[C@H]2C=C[C@@H](c3ccccc3)O[C@H]2CO/N=C2/[C@H]3O[C@@H]3[C@@H](O)[C@H]3[C@H]2CCn2c(=O)n(-c4ccccc4)c(=O)n23)cc1	nt	nt	nt	nt	nt	-3.6%[12.9 µM]
Cc1ccc(CC(=O)NCc2ccc(F)cc2)cc1	11.4*	nt	10.5%	28.2	-26.4%	-0.2%
CCCCN1CCC(n2c(=O)[nH]c3ccccc32)CC1	nt	-15.9%	nt	nt	nt	-2.3%
N#CC1=C(N)Oc2cc(O)ccc2C1c1ccncc1 (stereo not drawn)	-0.7	-6.2%	0.3%	-19.9	9.28µM*	3.4%
Cc1cc(C(=O)N/N=C/c2ccc(C)s2)n[nH]1	29.2	11.2%	92.8%	85.8*	?	-2.3%
O=C(Oc1ccccc1)N1CCC2(CCCN(c3ccccc3)C2)CC1	nt	nt	nt	nt	nt	1.0%
CCOc1ccc(NS(=O)(=O)c2cc(OCC(N)=O)c(C)cc2Cl)cc1	-0.4	14.3%	1.47µM*	0.8	3.7µM*	-6.2%
CN(C)c1cccc(C(=O)N/N=C/c2ccsc2)c1	67.0*	5.6%	121.5%	80.3*	59.0%	-11.2%
C/C(CC(=O)Nc1ccccn1)=N\NC(=O)c1cnccn1	44.1*	-1.8%	11.6%	79.3*	-10.5%	?
CN1CCN(c2nc(-c3ccccc3)nc3c2oc2ccccc23)CC1	0.6	-50.5%	?	-15.8	5.86µM*	1.8%
Cc1cc(NC(=O)CN2CCCCC2)no1	-2.2	nt	-1.9%	25.3	37.0%	?
CN=c1scc(-c2ccccc2Br)n1/N=C/c1ccc[nH]1	29.3*	nt	163.3%	86.2*	102.0%	-25.8%
COc1ccccc1Nc1nc(-c2cccs2)cs1	37.2*	-26.3%	295.6%	76.9*	371.3%	-9.8%
COc1cccc(CN2CCN(S(=O)(=O)c3ccc(Cl)s3)CC2)c1	12.6*	-27.1%	17.4%	31.8	9.2%	nt
Cc1sc2ncnc(N3CCC(C(=O)Nc4ccc(C#N)c(Cl)c4)CC3)c2c1C	nt	nt	?	nt	11.7µM*	nt
COc1ccc(-c2ccc(-c3nnn(CC(=O)N4CCOCC4)n3)cc2)cc1	23.0*	1.5%	110.0%	28.3	28.2%	2.2%
SMILES	Cycloheximide cs	NS1 function inh	Pf growth 48h	Shiga inhibitor	Pf growth 96h	FBPA Giardia inh
NC(=O)C1CCN(c2nc(-c3ccccc3)nc3c2oc2ccccc23)CC1	-1.8	3.4%	30.9%	-2.9	1.47µM*	5.7%
O=C(C1CCC(CNS(=O)(=O)c2ccccc2)CC1)N1CCOCC1 (stereo not drawn)	7.6	-0.4%	36.0%	1.3	0.0%	2.3%
O=C(NCc1ccncc1)c1ccc(NS(=O)(=O)c2ccc(F)cc2)cc1	nt	nt	4.2%	nt	-10.7%	nt
O=C(Nc1ccccc1N1CCCC1)c1ccc(Cl)c(S(=O)(=O)N2CCOCC2)c1	nt	nt	11.7µM*	nt	8.28µM*	nt
CC1CC(C)C[N+](=C2C=C(N3CCCC3)CC(C)(C)C2)C1 (stereo not drawn)	-1.4	nt	0.37µM*	-6.8	?	-0.7%
CCO[P@]1(=O)OC[C@@H]2O[C@H](n3cnc4c(N)ncnc43)[C@H](O)[C@@H]2O1	nt	-7.7%	nt	nt	nt	nt
CCc1ccc(C(=O)Nc2ccc3nc(C)ccc3c2)cc1	31.1*	-4.4%	21.1%[0.00184 µM]	48.5	78.2%	-6.1%
CC(=O)c1cccc(CN2CCCC(C(=O)Nc3cccc(-n4cccn4)c3)C2)c1 (stereo not drawn)	-2.3	7.7%	?	-1.8	23.3%	nt
COC(=O)c1cc(S(=O)(=O)N2CCN(Cc3ccccc3)CC2)cn1C	-4.1	-3.1%	-1.2%	21.1	33.7%	8.9%
O=C(Cc1cccs1)NCc1cccc(Cl)c1	41.3*	0.3%	78.9%	88.7*	7.9%	-2.4%
O=C(CCCCCBr)N1CCC(CC2CC(c3cccc(Br)c3)=NO2)(C(=O)NCC2CCCCC2)CC1 (stereo not drawn)	3.0	-29.5%	?	8.6	5.22µM*	-11.9%
CCCCCCCCCCCCCCC(C(=O)OC)C(O)(CC(=O)OC)C(=O)OC (stereo not drawn)	nt	nt	nt	nt	nt	-14.8%
c1ccc(NN(Cc2cnccn2)c2ccccc2)cc1	nt	-3.5%	nt	nt	nt	nt
CC(=O)Nc1cccc(NC(=O)c2cc(C)on2)c1	21.3*	-7.4%	95.7%	53.2*	i	1.0%
O=c1c(C=NCCCn2ccnc2)c(-c2ccccc2)[nH]n1-c1nc2ccccc2s1	-2.4	12.2%	10.4µM*	2.3	nt	2.9%
O=[N+]([O-])c1c(Nc2ccccc2O)ccc2nonc12	-3.6	nt	13.9%	-5.3	-31.4%	?
O=C(CCC(=O)Nc1ccccc1)N/N=C/c1ccc2c(c1)OCO2	40.0*	-8.4%	5.2%	71.1*	-22.6%	nt
COc1ccc(OC2C=CC(c3ccccc3)OC2CO)c(C(C)(C)C)c1 (stereo not drawn)	nt	nt	nt	nt	nt	-2.7%[12.9 µM]
C/C(=N/NC(=O)CN1CCN(Cc2ccccc2Cl)CC1)c1cccnc1	9.4	4.0%	1.9%	-17.9	3.4%	6.3%
CCCCCCCNC(=O)C1(CC2CC(c3ccc(Cl)cc3)=NO2)CCN(C(=O)CCCCCBr)CC1 (stereo not drawn)	-1.6	-31.1%	32.0%	11.1	11.7µM*	-12.2%
NC(=O)NC(=O)CSc1nc2sc(-c3ccccc3)cc2c(=O)n1-c1ccccc1	11.0*	nt	16.8%	19.9	38.7%[5.75 µM]	-1.5%
COC(=O)[C@@]1(Cc2ccc(F)cc2)[C@H]2c3cc(C(=O)N(C)C)n(CCc4ccc(OC)c(Br)c4)c3C[C@H]2CN1C(=O)c1ccccc1	-1.1	-5.3%	?	-13.1	5.86µM*	-5.1%
N#C/C(=C/c1ccc(Br)o1)C(N)=S	-2.6	?	?	-6.3	11.7µM*	-21.6%
CC(=O)N1N=C(c2cccs2)CC1c1cccs1 (stereo not drawn)	-3.2	-1.1%	1.0%	11.9	30.0%	8.0%
COc1ccc(-n2c(-c3ccc(Br)cc3)c[n+]3c2CCc2ccccc2-3)cc1	13.6*	10.8%	1.85µM*	1.4	0.465µM*	7.0%

Screening data (PubChem BioAssay)
